Inconclusive results are not listed. Activity calls are given as the source filed them. Rule for the calls: active = hit-call score of the fitted dose curve at least 0.9, where 1 is the maximum; inconclusive = response in the unintended direction; inactive = score below 0.9.
The molecules below were run against Nuclear receptor subfamily 1 group I member 3 (Homo sapiens) (UniProt Q14994) (assay: ATG_CAR_TRANS: Attagene TRANS-FACTORIAL HepG2 Assay for human Constitutive Androstane Receptor (CAR) (AID 2282969;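 note: activators raise reporter mRNA above DMSO so AC50 marks induction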)). Conditions: HepG2 Attagene TRANS-FACTORIAL CAR reporter.
Sequence of Nuclear receptor subfamily 1 group I member 3 (Homo sapiens) (Q14994 whole entry, looked up): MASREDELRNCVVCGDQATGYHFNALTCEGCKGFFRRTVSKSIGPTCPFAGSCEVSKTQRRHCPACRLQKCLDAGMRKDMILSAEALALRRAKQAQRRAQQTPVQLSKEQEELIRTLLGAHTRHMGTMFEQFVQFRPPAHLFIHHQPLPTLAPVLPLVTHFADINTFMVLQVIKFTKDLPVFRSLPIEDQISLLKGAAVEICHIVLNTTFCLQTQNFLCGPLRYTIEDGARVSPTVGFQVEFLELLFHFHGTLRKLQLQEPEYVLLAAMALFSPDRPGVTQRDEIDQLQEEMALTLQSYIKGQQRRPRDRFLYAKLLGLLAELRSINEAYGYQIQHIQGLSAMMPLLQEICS
Experimental: ATG_TRANS is a cell-based, multiplexed-readout assay that uses HepG2, a human liver cell line, with measurements taken at 24 hours after chemical dosing in a 24-well plate.ATG_CAR_TRANS is one of 30 assay component(s) measured or calculated from the ATG_TRANS assay. It is designed to make measurements of mRNA induction, a form of inducible reporter, as detected with fluorescence intensity signals by Reverse transcription polymerase chain reaction (RT-PCR) and Capillary electrophoresis technology.Data from the assay component ATG_CAR_TRANS was analyzed into 1 assay endpoint. This assay endpoint, ATG_CAR_TRANS, was analyzed in the positive analysis fitting direction relative to DMSO as the negative control and baseline of activity. Using a type of inducible reporter, measures of mRNA for gain-of-signal activity can be used to understand the reporter gene at the transcription factor-level as they relate to the gene NR1I3. Furthermore, this assay endpoint can be referred to as a primary readout, because this assay has produced multiple assay endpoints where this one serves a reporter gene function. To generalize the intended target to other relatable targets, this assay endpoint is annotated to the nuclear receptor intended target family, where the subfamily is non-steroidal.
Human liver HepG2 cells are transiently transfected with multiple reporter transcription units (MRTUs) in 6-well plates using FuGene 6 reagent (Roche; 3 ml FuGene/1 mg DNA). The MRTU constructs are regulated by a cis-regulating element (promoter). […] A major difference between the CIS and TRANS system is that in CIS activities of endogenous TFs are measured, whereas the TRANS assay evaluates changes in activities of exogenous, chimeric NR-Gal4 proteins. […] At the end of 24 hour incubation, total RNA was isolated using TriZol reagent (Invitrogen). The isolated RNA is then reverse-transcribed using oligo(dT) primer and Mo-MLV reverse transcriptase (Invitrogen) with DNAse I (Ambion) treatment for 30 min. The one-tenth of the produced cDNA was amplified by PCR using Taq DNA polymerase (Invitrogen) and two reporter sequence-specific primers. The PCR products were fluorescently labeled by primer extension with 6-arboxyfluorescein (6-FAM) 5'-labeled reporter sequence-specific primer (2 min at 95 C, 20 s at 68 C and 10 min at 72 C) and these products were digested with 5U of HpaI (New England Biolabs) for 2h at 37 C. The fragments were purified using Qiaquick PCR columns (Qiagen), analyzed on an ABI 3130xL genetic analyzer (Applied Biosystems) with peak positions identified by using a set of X-rhodamine (ROX)-labeled MapMarker1000 molecular weight standards (BioVentures). The raw capillary electrophoresis data was processed using Attagraph software (Attagene).

| SMILES | outcome |
| --- | --- |
| CCCCC(CC)COC(=O)c1ccccc1C(=O)O (centres undefined) | inactive |
| CCC(O)=C1C(=O)CC(C(=O)O)CC1=O (centres undefined) | inactive |
| CCN(Cc1c(F)cccc1Cl)c1c([N+](=O)[O-])cc(C(F)(F)F)cc1[N+](=O)[O-] | inactive |
| CCOC(=O)C(C)Oc1ccc(Oc2cnc3cc(Cl)ccc3n2)cc1 (centres undefined) | inactive |
| CCCN(CCC)C(=O)SCC | inactive |
| CCNc1nc(N)nc(Cl)n1 | inactive |
| CCCN(CCC)c1c([N+](=O)[O-])cc(C(F)(F)F)c(N)c1[N+](=O)[O-] | inactive |
| COC(=O)c1ccccc1S(=O)(=O)NC(=O)Nc1nc(OC(F)F)cc(OC(F)F)n1 | inactive |
| CCSC(=O)N(CC(C)C)CC(C)C | inactive |
| CC1(C)C(C=C(Cl)Cl)C1C(=O)OCc1cccc(Oc2ccccc2)c1 (centres undefined) | inactive |
| COc1nc(C)nc(NC(=O)NS(=O)(=O)c2ccccc2OCCCl)n1 | inactive |
| O=C(O)C1(C(=O)Nc2ccc(Cl)cc2Cl)CC1 | inactive |
| N#CSCSc1nc2ccccc2s1 | inactive |
| CC(C)CCCCCCc1ccc(O)cc1 | inactive |
| COC(=O)c1cccc(C)c1S(=O)(=O)NC(=O)Nc1nc(OCC(F)(F)F)nc(N(C)C)n1 | inactive |
| CN(C)C(=O)Nc1ccc(Cl)c(Cl)c1 | inactive |
| c1ccc(Nc2ccccc2)cc1 | inactive |
| CCCOC(=O)c1ccc(C(=O)OCCC)nc1 | inactive |
| OB(O)O | inactive |
| CCCCOCCOCCOCc1cc2c(cc1CCC)OCO2 | inactive |

| SMILES | outcome |
| --- | --- |
| O=C(c1ccccc1)C1CCCCC1 | inactive |
| CCC(C)OC(=O)N1CCCCC1CCO (centres undefined) | inactive |
| N[C@@H](Cc1cc(I)c(Oc2ccc(O)c(I)c2)c(I)c1)C(=O)O | inactive |
| C=CCOC(Cn1ccnc1)c1ccc(Cl)cc1Cl (centres undefined) | inactive |
| CC(=O)S[C@@H]1CC2=CC(=O)CC[C@]2(C)[C@H]2CC[C@@]3(C)[C@@H](CC[C@@]34CCC(=O)O4)[C@H]12 | inactive |
| CC(C)(c1ccc(O)cc1)c1ccc(O)cc1 | inactive |
| CCCOC(=O)NCCCN(C)C | inactive |
| CCOC(=O)C(C)Oc1ccc(Oc2nc3ccc(Cl)cc3o2)cc1 (centres undefined) | inactive |
| CCOC(=O)c1ccc(O)cc1 | inactive |
| COc1c(Cl)ccc(Cl)c1C(=O)O | inactive |
| COC(=O)c1ccc(CNS(C)(=O)=O)cc1S(=O)(=O)NC(=O)Nc1nc(OC)cc(OC)n1 | inactive |
| CCCCC(CC)CN1C(=O)C2C3C=CC(C3)C2C1=O (centres undefined) | inactive |
| O=C(c1ccc(O)cc1O)c1ccc(O)cc1O | inactive |
| CCCCOC(=O)C(C)Oc1ccc(Oc2ccc(C(F)(F)F)cn2)cc1 (centres undefined) | inactive |
| COCCO | inactive |
| CCOC(=O)[C@H](C)Oc1ccc(Oc2nc3ccc(Cl)cc3o2)cc1 | inactive |
| O=C(O)c1ccccc1 | inactive |
| CCCCOC(=O)[C@@H](C)Oc1ccc(Oc2ccc(C(F)(F)F)cn2)cc1 | inactive |
| CCOC(=O)NCCOc1ccc(Oc2ccccc2)cc1 | inactive |

From PubChem BioAssay (EPA / NIEHS)
